Assay results published in PubChem BioAssay (EPA / NIEHS).
Several values for one entry are separate records, joined by “and”; a condition that tells them apart may be missing. Equal entries are not always repeated. Activity calls are given as the source filed them. How the source made its calls: active means hit-call score of the fitted dose curve at least 0.9, where 1 is the maximum; inactive means score below 0.9.

Read-out: CD40, CD40 (gene 958)
Test: BSK_SAg_CD40: BioMAP Diversity Plus: SAg Assay for CD40 Biomarker Activity (AID 2283088)
Details: primary human HUVEC with PBMC; actives raise or lower the signal
Description: BSK_SAg is a cell-based, multiplexed-readout assay that uses umbilical vein endothelium and peripheral blood mononuclear cells, a human vascular primary cell co-culture, with measurements taken at 24 hours after chemical dosing in a 96-well plate.BSK_SAg_CD40 is one of 10 assay component(s) measured or calculated from the BSK_SAg assay. It is designed to make measurements of enzyme-linked immunosorbent assay, a form of binding reporter, as detected with fluorescence intensity signals by Enzyme-linked immunosorbent assay technology.Data from the assay component BSK_SAg_CD40 was analyzed into 1 assay endpoint. This assay endpoint, BSK_SAg_CD40, was analyzed with bidirectional fitting relative to DMSO as the negative control and baseline of activity. Using a type of binding reporter, gain or loss-of-signal activity can be used to understand changes in the signaling as they relate to the gene CD40. Furthermore, this assay endpoint can be referred to as a primary readout, because this assay has produced multiple assay endpoints where this one serves a signaling function. To generalize the intended target to other relatable targets, this assay endpoint is annotated to the cytokine intended target family, where the subfamily is inflammatory factor.
The levels of cell surface (or secreted, indicated by the prefix "s") biomarker endpoints were measured by ELISA. Overt cytotoxicity to cells in confluent adherent cultures (all systems other than the BT system) was assessed by measuring total protein levels using sulforhodamine B (SRB) staining in parallel cultures at the time of biomarker measurements, indicated as SRB endpoints. For proliferation assays for adherent cell types, individual cell types are cultured at sub-confluence and relative cell numbers quantified by SRB staining at time points optimized for each system (48 h: 3C and CASM3C systems; 72 h: BT and HDF3CGF systems; 96 h: SAg system). SRB was performed by staining cells with 0.1% SRB after fixation with 10% TCA and reading wells at 560 nm.Viability and proliferation of PBMC (T cells) was quantified by Alamar Blue reduction for the SAg and BT systems. For PBMC viability (referred to as PBMC Cytotoxicity within the assay endpoint names), cells were plated (75,000/well in a 96-well plate) and then chemical samples added for 1 h before addition of activators, SEB and TSST-1 (20 ng/mL final concentration each). Cells were incubated for 90 h. Then, Alamar Blue (20 uL/well) (Invitrogen, Cat DAL1100) was added for 6 h, and the plates were read with a fluorescence microplate reader at 546/580 nm (excitation/emission). For PBMC proliferation, cells were plated and activated as above but incubated for only 16 h prior to addition of Alamar Blue. Plates were read after 6 h.

| Compound | outcome | AC50 |
| --- | --- | --- |
| CCO[Si](CCCN=C=O)(OCC)OCC | inactive |  |
| CCCCNc1ccc(NCCCC)c2c1C(=O)c1ccccc1C2=O | inactive |  |
| CC1OC1C1CCC2(C)OC2C1 (stereo unspecified) | inactive |  |
| CCCCCCCCCCCCCCCC[N+](C)(C)CC |  | 10.2 µM (active) |
| S=C(NC1CCCCC1)NC1CCCCC1 | inactive |  |
| CCCCC/C=C\C/C=C\CCCCCCCC(=O)OC |  | 20 µM (active) |
| CCOC(=O)c1ccccc1C(=C1C=C(Br)C(=O)C(Br)=C1)c1cc(Br)c(O)c(Br)c1 |  | 19.4 µM (active) and 19.1 µM (active) |
| C=C[Si](OC(C)=O)(OC(C)=O)OC(C)=O | inactive |  |
| C=CCOc1c(Br)cc(Br)cc1Br | inactive |  |
| COc1ccc2nc(N)sc2c1 | inactive |  |
| c1ccc2c(c1)ccc1ncccc12 |  | 20 µM (active) |
| CCCCC(CC)COCC1CO1 (stereo unspecified) | inactive |  |
| Nc1ccc(N)c(Cl)c1 |  | 26.4 µM (active) and 21.7 µM (active) |
| N#[N+]c1ccc2c(S(=O)(=O)[O-])cccc2c1O | inactive |  |
| CCCCCCCCc1ccc(Nc2ccc(CCCCCCCC)cc2)cc1 | inactive |  |
| c1ccc(-c2ccccn2)nc1 | inactive |  |
| O=c1c2ccccc2oc2ccccc12 | inactive |  |
| C#CC1(O)CC[C@H]2[C@@H]3CCC4=CCCC[C@@H]4[C@H]3CC[C@@]21C (stereo partly specified) |  | 30.2 µM (active) |

| Compound | outcome | AC50 |
| --- | --- | --- |
| C/C=C\C/C=C/CCCCCCCCOC(C)=O |  | 20 µM (active) |
| CO[Si](OC)(OC)c1ccccc1 | inactive |  |
| C=CCOCC(O)CCl (stereo unspecified) | inactive |  |
| CC(C)(c1cc(Br)c(OCCO)c(Br)c1)c1cc(Br)c(OCCO)c(Br)c1 |  | 13.3 µM (active) |
| CCOc1nc(F)cc2nc(S(=O)(=O)Nc3c(Cl)cccc3C(=O)OC)nn12 | inactive |  |
| c1ccc2c(c1)ccc1cc3c(ccc4ccccc43)cc12 | inactive |  |
| O=C(c1ccc(O)cc1)c1ccc(O)cc1O | inactive |  |
| O=C1CCCN1CCO | inactive |  |
| C=CC(=O)OCC(Br)CBr (stereo unspecified) |  | 11.7 µM (active) |
| O=Nc1ccc(O)cc1 | inactive |  |
| CN1C(=O)N(C)C(O)C1O (stereo unspecified) | inactive |  |
| C=CC=CC=CCCCCC | inactive |  |
| O=C(Nc1ccccc1SSc1ccccc1NC(=O)c1ccccc1)c1ccccc1 |  | 8.91 µM (active) |
| CCO[Si](C)(OCC)OCC | inactive |  |
| COCc1c(C(C)C)nc(C(C)C)c(/C=C/[C@@H](O)C[C@@H](O)CC(=O)O)c1-c1ccc(F)cc1 |  | 0.126 µM (active) |
| O=C(Cl)c1cc(C(=O)Cl)cc(C(=O)Cl)c1 |  | 30.3 µM (active) |
| CCCCC(CC)COC(=O)c1ccccc1O (stereo unspecified) | inactive |  |
| CC(C)C(=O)C(C)C | inactive |  |
